Laboratory results from paper PMC4336329 (PLoS ONE, 2015).
Out of some 310,000 compounds screened, about 2,200 (0.71%) showed an effect of 50% or more. Effects have a minus sign here. Many of the other results were omitted from the sample, so strong results are more common in it than they were.

Target: human ether-à-go-go-related gene (hERG) potassium channel (human, UniProt Q12809)
Assay: primary screen, population patch clamp on CHO cells stably expressing hERG; higher = less effect of the substance

Chain of human ether-à-go-go-related gene (hERG) potassium channel (Q12809 whole entry, looked up): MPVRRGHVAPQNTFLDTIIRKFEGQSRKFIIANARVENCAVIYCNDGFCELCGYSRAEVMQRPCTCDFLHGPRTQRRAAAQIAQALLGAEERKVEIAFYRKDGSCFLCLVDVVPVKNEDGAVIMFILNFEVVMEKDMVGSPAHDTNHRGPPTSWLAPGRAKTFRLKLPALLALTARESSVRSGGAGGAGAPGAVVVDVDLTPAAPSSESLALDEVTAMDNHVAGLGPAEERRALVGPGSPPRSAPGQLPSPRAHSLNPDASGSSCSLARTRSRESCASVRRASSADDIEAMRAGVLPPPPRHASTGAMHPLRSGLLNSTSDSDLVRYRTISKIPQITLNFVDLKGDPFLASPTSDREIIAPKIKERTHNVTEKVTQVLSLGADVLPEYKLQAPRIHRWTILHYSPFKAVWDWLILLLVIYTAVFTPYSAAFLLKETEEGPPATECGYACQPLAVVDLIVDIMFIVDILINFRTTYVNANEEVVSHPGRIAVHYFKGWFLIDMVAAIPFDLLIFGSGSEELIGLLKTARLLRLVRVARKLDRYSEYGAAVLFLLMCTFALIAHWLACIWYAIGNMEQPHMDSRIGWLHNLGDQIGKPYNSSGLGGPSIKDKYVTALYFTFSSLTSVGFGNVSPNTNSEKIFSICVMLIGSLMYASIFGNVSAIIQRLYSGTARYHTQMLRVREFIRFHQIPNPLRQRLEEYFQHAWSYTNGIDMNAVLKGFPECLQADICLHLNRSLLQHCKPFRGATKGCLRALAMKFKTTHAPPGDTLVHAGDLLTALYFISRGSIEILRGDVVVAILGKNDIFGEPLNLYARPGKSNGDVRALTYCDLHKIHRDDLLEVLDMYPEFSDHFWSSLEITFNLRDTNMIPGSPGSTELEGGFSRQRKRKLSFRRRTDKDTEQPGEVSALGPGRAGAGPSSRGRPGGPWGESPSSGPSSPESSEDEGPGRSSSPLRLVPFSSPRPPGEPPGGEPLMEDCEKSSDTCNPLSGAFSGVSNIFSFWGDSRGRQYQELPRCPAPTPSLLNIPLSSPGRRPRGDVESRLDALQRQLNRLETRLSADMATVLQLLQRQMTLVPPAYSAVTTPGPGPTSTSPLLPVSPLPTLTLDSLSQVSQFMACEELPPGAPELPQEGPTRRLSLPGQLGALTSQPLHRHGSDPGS

Structure (SMILES)	hERG current change (%, negative = inhibition) at 1uM
Cc1ccc(-n2nc(C(=O)O)cc2-c2ccc(Cl)cc2)cc1	8.61%
CCn1c(SCC(=O)NCc2ccc3c(c2)OCO3)nnc1-c1c[nH]c2ccccc12	14.9%
Cc1ccc(NC(=O)Nc2cccn(Cc3c(F)cccc3Cl)c2=O)cc1	13.2%
CC(CNC(=O)c1ccc(N)cc1)NC(=O)c1ccc(N)cc1 (stereo not drawn)	12%
O=C(CSc1ccc2nnc(-c3ccccn3)n2n1)NCc1ccc2c(c1)OCO2	-65.8%
O=C(N/C(=C\c1ccco1)C(=O)N1CCCC1)c1ccccc1	14.4%
CN1C(C(=O)NCc2ccc(OC(F)(F)F)cc2)CC2Cn3c(nc4ccccc43)C21 (stereo not drawn)	-74.9%
CCn1cc(CN2CCC(n3nccc3NC(=O)c3ccccc3C)CC2)cn1	-14.9%
Cc1csc(NC(=O)CSc2nnc(CCNC(=O)c3ccc(Cl)c(Cl)c3)n2C)n1	2.76%
CSc1ccc(CN2CCC(Oc3ccc(C(=O)N4CCCC4)cc3)CC2)cc1	-56.4%
COc1ccc(OCC(=O)NCCCNC(=O)COc2ccc(OC)cc2)cc1	4.68%
Cc1ccc(S(=O)(=O)Nc2nc(C)c(C(=O)N/N=C/c3ccccc3)s2)cc1	11%
COC(=O)c1ccccc1C(=O)N(Cc1cccnc1)CC1CCCN(C2CCCCC2)C1 (stereo not drawn)	-7.49%
CCCN(CCC)CCCNC(=O)C1CCN(S(=O)(=O)c2cccc3nsnc23)CC1	12.5%
CN1CCN(C(=O)/C(=C/c2cccc([N+](=O)[O-])c2)NC(=O)c2ccccc2)CC1	-46.5%
C=CCn1c(=N)c(C(=O)NCCCOC)cc2c(=O)n3cc(C)ccc3nc21	-41.9%
CCN(CC(=O)NCc1ccc(F)cc1)S(=O)(=O)c1ccc(C)cc1	-13.7%
COc1ccc(CCn2c(NCCCN3CCOCC3)nc3c2c(=O)[nH]c(=O)n3C)cc1	7.24%
c1csc(-c2nnc(NC3CCCCC3)c3ccccc23)c1	-40.8%
Cc1ccc(NC(=O)C(=O)NCCN2CCN(Cc3ccc([N+](=O)[O-])cc3)CC2)cc1	-53.3%
Cc1nn(-c2ccccn2)c2c1-c1nc(N3CCOCC3)ncc1CC2	8.1%
CCc1[nH]nc2c1C1(C(=O)N(Cc3ccccc3)c3ccccc31)C(C#N)=C(N)O2 (stereo not drawn)	15.5%
CSCCC(NC(=O)COc1ccccc1)C(=O)NCCOc1ccc(C)cc1 (stereo not drawn)	3.41%
Cc1[nH]c(=O)[nH]c(=O)c1S(=O)(=O)N1CCC(C(=O)NC(C)c2ccccc2)CC1 (stereo not drawn)	7.35%

Structure (SMILES)	hERG current change (%, negative = inhibition) at 1uM
COc1ccccc1Nc1nc(N)nc(CN(C)C2CCCCC2)n1	-11.7%
CN(C)C1=NC[C@H](Cc2ccccc2)N1CCC1CCCC1	-19.7%
O=C1N(Cc2cccc(Cl)c2)C[C@@H]2C[C@@H](c3cccn3-c3ccccn3)N3CCC[C@@]123	-56.9%
CCOCCCn1c(=NC(=O)c2ccco2)c(C(=O)OCC)cc2c(=O)n3cccc(C)c3nc21	-73.9%
CCOC(=O)Cn1c2c(c(=N)c3c1CCC3)CCC2.Cl	10.2%
COc1ccc(/C=C2\SC(=S)N(CCC(=O)N3CCCCC3)C2=O)cc1	-2.37%
Cc1ccc(-c2csc(N3CCC(NS(=O)(=O)c4ccc5c(c4)OCCO5)CC3)n2)cc1	9.83%
CCOC(=O)C(C)n1cnc2c1c(=O)[nH]c(=O)n2C (stereo not drawn)	8.76%
O=C(NCc1ccco1)C1CCN(c2nc3ccccc3n2Cc2ccccc2F)CC1	-62.8%
COc1cc(Cl)ccc1OCc1cc(C(=O)N(C)CC2CCCCO2)no1 (stereo not drawn)	2.24%
CC1CN(CCOc2ccc([N+](=O)[O-])cc2)CC(C)O1.O=C(O)C(=O)O (stereo not drawn)	-13.6%
COc1ccc(C)cc1S(=O)(=O)N(CC(=O)N1CCCC1)c1ccccc1	4.54%
COc1ccc(C(=O)N2CCC(C(=O)c3ccc(F)cc3)CC2)cc1	-66.1%
CCOc1ccc(NC(=S)N2CCC(NC(=O)c3ccccc3)CC2)cc1	-3.48%
CC(=O)N/N=C/c1cc(C)n(-c2ccc(Br)cc2)c1C	1.14%
CCN1/C(=C/C=C/c2oc3ccc(-c4ccccc4)cc3[n+]2CC)Oc2ccc(-c3ccccc3)cc21.CCOS(=O)(=O)[O-]	-2.56%
COc1ccc(-n2c(NN)nc3sc4c(c3c2=O)CCCC4)cc1	-9.75%
O=C(Nc1ccnn1C1CCN(Cc2ccc(CO)o2)CC1)c1ccccc1Cl	6.94%
CCCCCCCCC[n+]1cccc2c3ccccc3ccc21.[Br-]	-91.7%
Cc1ccc(Cl)cc1NC(=O)N[C@@H](C)C(=O)O	9.9%
CCOC(=O)/C(C#N)=C\c1c(C)cc(C)c(COC(C)=O)c1C	15.6%
Cc1ccc(C(=O)c2c3ccc(C(F)(F)F)cc3[n+]([O-])n2CCCC(N)=O)cc1	-39%
COc1ccc(-c2nc(NCCCN(C)C)c3ccccc3n2)cc1.Cl	3.72%
Cc1cc(C(C)(C)CC(C)(C)C)ccc1OCCOCC[N+](C)(C)Cc1ccccc1.[Cl-]	-62%

Structure (SMILES)	hERG current change (%, negative = inhibition) at 1uM
Cl.Fc1ccc(CN2C3=NCCCN3c3ccccc32)cc1	-32.8%
COc1ccc(N/C(N)=N/c2nc(C)cc(C)n2)c(OC)c1	-2.86%
c1coc(-c2nnc(SCc3cn4ccccc4n3)o2)c1	-2.53%
CC(C)(C)NC(=S)N/N=C\c1ccc(-c2ccc([N+](=O)[O-])cc2)o1	13.3%
CCCCCn1c(=NC(=O)c2cccnc2)c(C#N)cc2c(=O)n3cccc(C)c3nc21	-5.66%
CCCCCCCN1C(Nc2ccccc2)=NC[C@@H]1C	-55.2%
CCn1cc(C(=O)NCc2ccco2)c2cc(OC)c(OC)cc2c1=O	-8.54%
Fc1cccc(C2NC(=S)NC3=C2N2CCC3CC2)c1 (stereo not drawn)	1.79%
O=C(NNc1ccccc1F)c1ccccc1	2.87%
N=c1c(S(=O)(=O)c2ccc(Br)cc2)cc2c(=O)n3ccccc3nc2n1C1CCCCC1	21.1%
Cc1ccc(C(=O)NCCN2C3=NC[C@H](Cc4ccc(O)cc4)N3C[C@H]2Cc2ccc(O)cc2)cc1Br	-9.94%
O=C(NCCCn1ccnc1)/C(=C\c1cccnc1)NC(=O)c1ccccc1F	8%
Cc1ccc(-n2c(SCC(=O)NCC3CCCO3)nc3c(c2=O)SCC3)cc1 (stereo not drawn)	2.53%
CN(C)/C=C/C(=O)c1ccccc1F	4.57%
Cc1onc(-c2ccccc2)c1C(=O)OCc1nnc(-c2ccccc2)o1	5.73%
CCOc1ccc(CN2CCC(n3nccc3NC(=O)CCCc3ccccc3)CC2)cc1	-88.8%
CCN(CC)CCCNC(=O)c1sc2nc(-c3ccc(F)cc3)cn2c1C	-55.5%
CNNC(=S)NCCC1=CCCCC1	10.2%
COc1ccc(C(=O)NC2CC3CCCC(C2)N3Cc2ccccc2)cc1 (stereo not drawn)	-15.7%
COc1ccc(CC2(CO)CCN(Cc3cccc4nccnc34)CC2)cc1	-53%
CC(=O)N1CCN(c2ccc([N+](=O)[O-])c(-n3nc(C)cc3C)c2)CC1	-9.97%
CCNCCC(CCC(C)C)c1ccc2c(c1)OCO2 (stereo not drawn)	-64.3%
COc1ccccc1/C=C(/C(=O)OCC(=O)Nc1ccc(N(C)C)cc1)c1ccccc1	9.09%
COc1ccc(CCN(C)C2CCCN(S(=O)(=O)c3ccc(C)cc3)C2)cc1OC (stereo not drawn)	-82.1%

Structure (SMILES)	hERG current change (%, negative = inhibition) at 1uM
CSC1=NP(=S)(SC)N2CCCC2=C1C#N (stereo not drawn)	6.13%
CC1CCC(C(C)C)C(OC(=O)Cn2c(-c3ccccc3)[n+](C)c3ccccc32)C1.[Cl-] (stereo not drawn)	-42.1%
CCN(CC(=O)Nc1c(C(=O)OC)[nH]c2ccccc12)c1ccc2c(c1)OCO2	12.1%
CCCc1cc(=O)oc2cc(C)cc(OCC(=O)Nc3ccc(CN4CCOCC4)cc3)c12	10.4%
COc1ccc(CCC(=O)N2CCN(C3CCCCC3)CC2)cc1	-56.7%
O=C(NCCc1ccccc1)C(=O)Nc1ccc([N+](=O)[O-])cc1	11%
CC(=O)Oc1ccc(/C(C)=N\N2CCN(Cc3ccc(Cl)cc3)CC2)cc1	-16.4%
N=c1c2c(-c3ccccc3)c(-c3ccccc3)n(Cc3ccccc3)c2ncn1CCO	0.416%
CCN(CC)c1ccc(NC(=O)CN2CCN(CC(=O)Nc3ccccc3F)CC2)cc1	-13%
CC(C)(C)CC(=O)OCC(=O)Nc1cc(C(C)(C)C)nn1-c1ccccc1	-12.9%
Cc1cccc(NC(=O)CSCc2nc3c(nnn3Cc3ccc(F)cc3)c(=O)[nH]2)c1C	8.63%
CCCCN(C)Cc1c(O)ccc2c(-c3ccccc3)cc(=O)oc12	-4.52%
CCN(CC)CCNS(=O)(=O)c1ccc2[nH]cc(C(=O)O)c(=O)c2c1	10.9%
O=C(CN1C(=O)/C(=C/c2ccccc2F)Sc2ccccc21)N1CCN(c2ccccn2)CC1	12.8%
CCCOc1ccc(N2CC(C(=O)Nc3ccccc3C(=O)NCc3ccco3)CC2=O)cc1 (stereo not drawn)	-29.5%
O=C(NCc1ccccn1)c1ccc(OC2CCN(Cc3ccc(F)cc3F)CC2)cc1	0.219%
CCOc1cc(S(=O)(=O)NC2CC(C)(C)NC(C)(C)C2)ccc1Cl	11.2%
COc1ccc(NC(=O)CN2CCC(C)CC2)cc1	-0.0667%
Cc1ccc2cc(CN(CCN3CCCC3)C(=O)Nc3ccc(F)cc3)c(=O)[nH]c2c1C	-8.93%
O=C(NNC(=O)C1CCCO1)c1ccc(Br)cc1 (stereo not drawn)	8.75%
Cc1cccn2c(=O)nc(SCC(=O)N3CCC(Cc4ccccc4)CC3)nc12	-69.2%
